What all share (assay): DAPPL (digital affinity profiling via proximity ligation, sequencing); 10 mM Tris-HCl pH 7.5, 50 mM NaCl, 1 mM DTT, 4% glycerol, room temperature, 30 min; GST-TFs on glutathione beads, 16-mer random dsDNA library, 0.1% formaldehyde crosslink after washing; high values mean tight binding
Holding throughout (details): protein: recombinant; tags: N-terminal GST; dsDNA, one strand shown

In one test the target is T1, FLI1 (Homo sapiens, UniProt Q01543 1-452).
T1 sequence: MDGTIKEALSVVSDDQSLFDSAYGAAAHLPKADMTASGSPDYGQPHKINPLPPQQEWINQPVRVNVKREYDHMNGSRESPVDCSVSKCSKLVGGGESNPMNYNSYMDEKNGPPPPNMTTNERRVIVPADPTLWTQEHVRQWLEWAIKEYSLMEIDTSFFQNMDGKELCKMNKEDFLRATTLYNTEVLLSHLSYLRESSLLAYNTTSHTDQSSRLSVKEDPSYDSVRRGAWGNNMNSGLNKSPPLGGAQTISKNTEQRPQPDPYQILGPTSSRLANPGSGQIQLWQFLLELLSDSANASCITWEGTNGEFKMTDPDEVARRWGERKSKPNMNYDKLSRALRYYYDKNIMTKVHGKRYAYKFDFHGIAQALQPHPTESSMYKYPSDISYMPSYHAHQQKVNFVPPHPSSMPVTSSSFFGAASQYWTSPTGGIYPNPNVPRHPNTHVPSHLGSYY
An outline of the steps:
(§1)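 Beads coated with glutathione captured GST-fused human transcription factors that had been expressed in yeast, and the factors were then given DNA barcodes and pooled with a tag-only sample. The pools were incubated with 200 nmole of a random double-stranded 16-mer DNA library in Tris/NaCl/DTT/glycerol buffer for 30 min at room temperature, washed, crosslinked with 0.1% formaldehyde and proximity-ligated with BsaI/T4 ligase at 37 °C for 1 h. PCR amplification and Illumina NextSeq500 sequencing came last. Binding signal is each hexamer's read frequency for a factor divided by its frequency for the tag-only sample.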

For a further test, the target named is T2, ERG (Homo sapiens, UniProt P11308 1-479).
T2 sequence: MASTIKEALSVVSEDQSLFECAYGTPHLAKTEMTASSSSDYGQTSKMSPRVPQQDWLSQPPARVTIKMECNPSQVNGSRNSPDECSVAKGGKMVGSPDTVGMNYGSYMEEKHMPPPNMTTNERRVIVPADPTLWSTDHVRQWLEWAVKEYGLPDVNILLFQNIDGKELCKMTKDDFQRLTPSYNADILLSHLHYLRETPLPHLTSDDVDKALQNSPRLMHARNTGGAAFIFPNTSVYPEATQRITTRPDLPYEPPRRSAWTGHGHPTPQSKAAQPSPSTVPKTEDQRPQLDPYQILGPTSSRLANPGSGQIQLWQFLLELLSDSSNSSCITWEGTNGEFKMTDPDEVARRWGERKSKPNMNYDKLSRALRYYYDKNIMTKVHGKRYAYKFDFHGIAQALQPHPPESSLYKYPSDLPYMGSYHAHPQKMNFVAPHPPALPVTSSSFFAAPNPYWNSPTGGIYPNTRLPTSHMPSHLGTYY
The method in brief:
as §1

The next test concerns the target T3, EHF (Homo sapiens, UniProt Q9NZC4 1-300).
T3 sequence: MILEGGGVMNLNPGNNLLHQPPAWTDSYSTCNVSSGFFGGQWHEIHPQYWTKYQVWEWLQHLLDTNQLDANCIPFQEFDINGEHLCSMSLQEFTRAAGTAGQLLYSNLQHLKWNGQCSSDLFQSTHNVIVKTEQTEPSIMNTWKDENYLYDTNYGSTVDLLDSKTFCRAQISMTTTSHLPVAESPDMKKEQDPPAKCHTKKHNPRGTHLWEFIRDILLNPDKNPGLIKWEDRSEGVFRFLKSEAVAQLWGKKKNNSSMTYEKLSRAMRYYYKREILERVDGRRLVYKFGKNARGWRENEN
An outline of the steps:
as §1

The target of the next test is SPI1 (Homo sapiens, UniProt P17947 1-270). An outline of the steps:
as §1

In another test the target is SPIB (Homo sapiens, UniProt Q01892 1-262). The method in brief:
as §1

The target in another test is T4, ELK3 (Homo sapiens, UniProt P41970 1-407).
T4 sequence: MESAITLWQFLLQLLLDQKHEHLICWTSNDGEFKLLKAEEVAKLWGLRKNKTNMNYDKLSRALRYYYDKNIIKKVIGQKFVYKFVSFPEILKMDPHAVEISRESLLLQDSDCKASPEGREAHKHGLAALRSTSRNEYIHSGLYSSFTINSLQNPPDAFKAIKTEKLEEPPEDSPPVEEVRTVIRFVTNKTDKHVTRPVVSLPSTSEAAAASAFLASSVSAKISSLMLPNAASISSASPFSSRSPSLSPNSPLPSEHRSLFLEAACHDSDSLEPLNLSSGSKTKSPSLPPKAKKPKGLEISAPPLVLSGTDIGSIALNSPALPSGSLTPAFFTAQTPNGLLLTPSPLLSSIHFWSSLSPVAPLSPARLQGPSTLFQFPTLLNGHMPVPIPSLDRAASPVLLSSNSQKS
An outline of the steps:
as §1

The next test addresses ETV5 (Homo sapiens, UniProt P41161 1-510). An outline of the steps:
as §1

In another test the target is T5, SPIC (Homo sapiens, UniProt Q8N5J4 1-248).
T5 sequence: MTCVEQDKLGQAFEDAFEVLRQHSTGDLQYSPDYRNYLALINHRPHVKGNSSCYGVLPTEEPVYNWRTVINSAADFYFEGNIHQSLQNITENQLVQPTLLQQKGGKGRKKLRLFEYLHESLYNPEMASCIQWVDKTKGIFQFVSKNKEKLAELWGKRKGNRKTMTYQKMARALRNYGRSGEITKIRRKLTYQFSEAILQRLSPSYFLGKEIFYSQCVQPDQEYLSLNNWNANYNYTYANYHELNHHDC
The method in brief:
as §1

The target in a further test is T6, ERF (Homo sapiens, UniProt P50548 1-548).
T6 sequence: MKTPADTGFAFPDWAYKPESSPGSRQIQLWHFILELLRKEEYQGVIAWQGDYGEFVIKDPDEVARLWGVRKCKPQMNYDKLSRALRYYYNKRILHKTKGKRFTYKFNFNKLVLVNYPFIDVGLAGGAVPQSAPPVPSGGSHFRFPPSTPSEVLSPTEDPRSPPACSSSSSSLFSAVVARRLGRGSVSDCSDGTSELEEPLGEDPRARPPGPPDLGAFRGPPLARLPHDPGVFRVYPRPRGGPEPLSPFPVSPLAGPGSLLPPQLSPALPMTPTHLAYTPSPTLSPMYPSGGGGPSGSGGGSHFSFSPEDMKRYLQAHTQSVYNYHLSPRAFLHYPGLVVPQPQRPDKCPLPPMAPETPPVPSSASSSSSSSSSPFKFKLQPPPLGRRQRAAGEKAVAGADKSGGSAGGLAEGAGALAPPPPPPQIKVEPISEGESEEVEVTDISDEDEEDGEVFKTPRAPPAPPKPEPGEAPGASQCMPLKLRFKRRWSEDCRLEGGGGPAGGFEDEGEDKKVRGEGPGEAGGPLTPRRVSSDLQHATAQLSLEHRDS
The method in brief: as §1

For the next test, the target named is T7, ELF5 (Homo sapiens, UniProt Q9UKW6-2 1-255).
T7 sequence: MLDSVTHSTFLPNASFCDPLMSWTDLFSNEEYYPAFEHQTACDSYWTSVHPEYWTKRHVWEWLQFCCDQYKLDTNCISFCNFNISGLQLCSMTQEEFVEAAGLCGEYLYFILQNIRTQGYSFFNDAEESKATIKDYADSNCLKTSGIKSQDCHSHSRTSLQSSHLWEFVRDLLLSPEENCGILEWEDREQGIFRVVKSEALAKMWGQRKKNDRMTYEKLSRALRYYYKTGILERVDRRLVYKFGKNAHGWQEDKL
An outline of the steps: as §1

Another test addresses T8, ETV3 (Homo sapiens, UniProt P41162-2 1-143).
T8 sequence: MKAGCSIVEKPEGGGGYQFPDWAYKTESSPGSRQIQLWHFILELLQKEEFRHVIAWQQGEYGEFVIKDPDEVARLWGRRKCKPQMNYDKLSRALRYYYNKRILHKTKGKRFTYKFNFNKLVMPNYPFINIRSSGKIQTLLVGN
An outline of the steps:
as §1

The target in the next test is ETV6 (Homo sapiens, UniProt P41212 1-452). An outline of the steps:
as §1

In publication PMC7862700, “An all-to-all approach to the identification of sequence-specific readers for epigenetic DNA modifications on cytosine” one finds binding signal data, which are given here for one sequence.

Chain of SPIB (Q01892 whole entry): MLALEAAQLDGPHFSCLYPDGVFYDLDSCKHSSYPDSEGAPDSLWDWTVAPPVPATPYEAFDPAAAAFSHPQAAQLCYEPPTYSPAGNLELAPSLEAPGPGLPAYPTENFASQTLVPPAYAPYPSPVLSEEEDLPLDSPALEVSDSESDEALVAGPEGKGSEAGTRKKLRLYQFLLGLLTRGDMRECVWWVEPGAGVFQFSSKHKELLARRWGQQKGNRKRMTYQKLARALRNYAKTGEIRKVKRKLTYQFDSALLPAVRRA
Chain of ETV6 (P41212 whole entry): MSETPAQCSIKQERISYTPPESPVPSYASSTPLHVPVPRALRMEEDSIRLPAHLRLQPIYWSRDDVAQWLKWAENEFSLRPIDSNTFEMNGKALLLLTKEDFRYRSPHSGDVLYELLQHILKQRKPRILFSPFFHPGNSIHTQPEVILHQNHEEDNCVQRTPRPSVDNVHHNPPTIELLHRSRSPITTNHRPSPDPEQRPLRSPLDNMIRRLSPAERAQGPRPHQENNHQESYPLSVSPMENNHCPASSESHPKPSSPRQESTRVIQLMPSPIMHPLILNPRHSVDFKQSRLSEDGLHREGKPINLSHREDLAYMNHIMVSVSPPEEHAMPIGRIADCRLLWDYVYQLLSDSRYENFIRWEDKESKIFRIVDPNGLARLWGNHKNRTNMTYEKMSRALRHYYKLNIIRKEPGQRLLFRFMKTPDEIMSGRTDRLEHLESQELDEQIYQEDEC
Chain of ETV5 (P41161 whole entry): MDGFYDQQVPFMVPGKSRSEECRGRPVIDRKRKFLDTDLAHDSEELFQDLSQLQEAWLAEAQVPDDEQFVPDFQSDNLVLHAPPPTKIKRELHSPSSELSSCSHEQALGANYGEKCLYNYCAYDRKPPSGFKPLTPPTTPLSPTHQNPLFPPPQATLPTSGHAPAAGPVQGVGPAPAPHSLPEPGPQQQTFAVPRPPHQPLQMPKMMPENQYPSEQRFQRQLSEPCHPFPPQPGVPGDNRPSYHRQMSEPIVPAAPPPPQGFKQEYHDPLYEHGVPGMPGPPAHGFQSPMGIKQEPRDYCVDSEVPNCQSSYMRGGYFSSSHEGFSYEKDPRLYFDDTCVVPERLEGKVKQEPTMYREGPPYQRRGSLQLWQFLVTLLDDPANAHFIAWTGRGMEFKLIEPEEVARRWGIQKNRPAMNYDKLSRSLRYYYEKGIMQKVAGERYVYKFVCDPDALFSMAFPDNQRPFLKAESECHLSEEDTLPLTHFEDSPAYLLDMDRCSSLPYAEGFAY

Take AGTAAC: the binding signal with FLI1 was 1.02 fold enrichment (6-mer frequency, TF over GST control); with ERG it was 1.02 fold enrichment (6-mer frequency, TF over GST control); with EHF, 1 fold enrichment (6-mer frequency, TF over GST control); with SPI1 it was 1.07 fold enrichment (6-mer frequency, TF over GST control); with SPIB, 1 fold enrichment (6-mer frequency, TF over GST control); in the test with ELK3, 1.01 fold enrichment (6-mer frequency, TF over GST control). The binding signal in the test with ETV5 is 1.03 fold enrichment (6-mer frequency, TF over GST control); in the test with SPIC, 1.07 fold enrichment (6-mer frequency, TF over GST control); with ERF, 1.01 fold enrichment (6-mer frequency, TF over GST control); with ELF5, 1.09 fold enrichment (6-mer frequency, TF over GST control); with ETV3 it was 1.09 fold enrichment (6-mer frequency, TF over GST control); in the test with ETV6 it was 1.09 fold enrichment (6-mer frequency, TF over GST control).
